Data taken from PubChem BioAssay (NCATS).
Inconclusive results are not listed. Calls of active or inactive are those of the source. The call rests on the fitted dose curve; in most records, active means well fitted curve in the direction sought with a large enough effect; inconclusive means small, poorly fitted or top-dose-only effect, or another doubt; inactive means no such curve, though single readings can be large; an effect the other way counts as inactive or inconclusive.

Experiments:
[1] = qHTS of pediatric cancer cell lines to identify multiple opportunities for drug repurposing: Primary screen for BT-12 cells (AID 1347101); further: nearly all actives have a fitted effect of over 25% in size
Outline: (§1)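 Cells (500-1,000/well) rested 5 h, then received compounds for 48 h; metabolically active cells were measured by CellTiter-Glo luminescence. Final concentrations spanned up to 46 µM (MIPE, 11-point) or 0.59 nM-46 µM (NPC, 8-point) in primary screens, 11-point in follow-ups.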

[2] = qHTS of pediatric cancer cell lines to identify multiple opportunities for drug repurposing: Primary screen for Rh18 cells (AID 1347102); further: nearly all actives have a fitted effect of over 65% in size
Outline: as §1

[3] = qHTS of pediatric cancer cell lines to identify multiple opportunities for drug repurposing: Primary screen for OHS-50 cells (AID 1347103); further: nearly all actives have a fitted effect of over 40% in size
Outline: as §1

[4] = qHTS of pediatric cancer cell lines to identify multiple opportunities for drug repurposing: Primary screen for RD cells (AID 1347104); further: nearly all actives have a fitted effect of over 55% in size
Outline: (§2)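 Primary screen of approved and investigational compounds on cells in growth media at 37 degrees C, 5% CO2. MIPE set at 11-point and NPC set at 8-point dilutions; viability scored by ATP-based luminescence at 48 hours.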

[5] = qHTS of pediatric cancer cell lines to identify multiple opportunities for drug repurposing: Primary screen for MG 63 (6-TG R) cells (AID 1347105); further: nearly all actives have a fitted effect of over 50% in size
Outline: as §2

[6] = qHTS of pediatric cancer cell lines to identify multiple opportunities for drug repurposing: Primary screen for control Hh wild type fibroblast cells (AID 1347106); further: nearly all actives have a fitted effect of over 55% in size;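 on activity change, negative = cytotoxic: a drop in luminescence marks cytotoxicity and a rise apparent proliferation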
Outline: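 Viability after 48 h compound treatment at 37C, 500-1,000 cells/well, read as ATP luminescence with CellTiter-Glo. Primary screens used 11-point (MIPE, 0.78 nM-46 µM) or 8-point (NPC, 0.59 nM-46 µM) final concentrations; follow-up screens used 11-point dilutions.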

[7] = qHTS of pediatric cancer cell lines to identify multiple opportunities for drug repurposing: Primary screen for Rh41 cells (AID 1347108); further: nearly all actives have a fitted effect of over 70% in size;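 on activity change, negative = cytotoxic: luminescence drop marks cytotoxic hits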
Outline: as §2

[8] = qHTS of pediatric cancer cell lines to identify multiple opportunities for drug repurposing: Confirmatory screen for NB1643 cells (AID 1347109); further: nearly all actives have a fitted effect of over 45% in size
Outline: as §1

[9] = qHTS of pediatric cancer cell lines to identify multiple opportunities for drug repurposing: Confirmatory screen for A673 cells (AID 1347110);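 further: cells exposed to compound for 48 h before the viability read; nearly all actives have a fitted effect of over 65% in size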
Outline: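 Forty-eight-hour viability assay. Follow-up compounds ran at 11-point dilutions; positive control bortezomib at 2.3 uM final, neutral control DMSO.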

[10] = qHTS of pediatric cancer cell lines to identify multiple opportunities for drug repurposing: Confirmatory screen for SK-N-MC cells (AID 1347111);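 further: cells exposed to compound for 48 h before the readout; nearly all actives have a fitted effect of over 70% in size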
Outline: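 Seed 500-1,000 cells/well; rest 5 h at 37 degrees C. Pin-transfer compounds, 11-point titration. Incubate 48 h. Add CellTiter-Glo, 15 min RT, read luminescence.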

[11] = qHTS of pediatric cancer cell lines to identify multiple opportunities for drug repurposing: Confirmatory screen for LAN-5 cells (AID 1347113); further: nearly all actives have a fitted effect of over 65% in size
Outline: as §1

[12] = qHTS of pediatric cancer cell lines to identify multiple opportunities for drug repurposing: Confirmatory screen for DAOY cells (AID 1347114); further: nearly all actives have a fitted effect of over 65% in size
Outline: (§3)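 Viability measured as metabolically active cells via CellTiter-Glo luminescence following 48 hours of compound exposure, 11-point dilutions in confirmatory testing. 500-1,000 cells/well plated 5 hours before dosing; controls were DMSO and 2.3 µM bortezomib.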

[13] = qHTS of pediatric cancer cell lines to identify multiple opportunities for drug repurposing: Confirmatory screen for NB-EBc1 cells (AID 1347115);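 further: cells exposed to compound for 48 h before the viability read; nearly all actives have a fitted effect of over 45% in size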
Outline: as §1

[14] = qHTS of pediatric cancer cell lines to identify multiple opportunities for drug repurposing: Confirmatory screen for SJ-GBM2 cells (AID 1347116); further: nearly all actives have a fitted effect of over 60% in size
Outline: as §3

[15] = qHTS of pediatric cancer cell lines to identify multiple opportunities for drug repurposing: Confirmatory screen for BT-37 cells (AID 1347117); conditions: BT-37 pediatric cancer cells, viability; activity change, negative = cytotoxic: at 45.9 µM (top of the series); further: nearly all actives have a fitted effect of over 55% in size
Outline: as §1

[16] = qHTS of pediatric cancer cell lines to identify multiple opportunities for drug repurposing: Confirmatory screen for TC32 cells (AID 1347118)
Outline: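 Measured quantity: luminescence from CellTiter-Glo, reflecting metabolically active TC32 cells following 48 h of compound. Curves came straight from multi-point titrations, with 8 or 11 points in primary and 11 in confirmatory screening.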

[17] = qHTS of pediatric cancer cell lines to identify multiple opportunities for drug repurposing: Confirmatory screen for MG 63 (6-TG R) cells (AID 1347119); further: nearly all actives have a fitted effect of over 55% in size
Outline: as §1

[18] = qHTS of pediatric cancer cell lines to identify multiple opportunities for drug repurposing: Confirmatory screen for control Hh wild type fibroblast cells (AID 1347121); further: nearly all actives have a fitted effect of over 70% in size
Outline: as §1

[19] = qHTS of pediatric cancer cell lines to identify multiple opportunities for drug repurposing: Primary screen for Rh30 cells (AID 1347107); further: nearly all actives have a fitted effect of over 75% in size
Outline: as §1

[20] = qHTS of pediatric cancer cell lines to identify multiple opportunities for drug repurposing: Confirmatory screen for BT-12 cells (AID 1347112); further: nearly all actives have a fitted effect of over 55% in size
Outline: as §1
Potency means the concentration at half of the fitted maximal effect.

Row | SMILES | Potency [1] | Potency [2] | Potency [3] | Potency [4] | Potency [5] | Potency [6] | Potency [7] | Potency [8] | Potency [9] | Potency [10] | Potency [11] | Potency [12] | Potency [13] | Potency [14] | Potency [15] | Potency [16] | Potency [17] | Potency [18] | Potency [19] | Potency [20]
1 | CNC(=O)c1ccc(Nc2cc(Nc3ccccc3S(=O)(=O)C(C)C)c3cc[nH]c3n2)nc1 | 4.85 µM (active) | 9.35 µM (active) | 0.544 µM (active) | 5.9 µM (active) | 5.9 µM (active) | inactive | 5.9 µM (active) | 1.47 µM (active) | 1.17 µM (active) | 2.61 µM (active) | 2.93 µM (active) | 5.85 µM (active) | 5.85 µM (active) | 10.4 µM (active) | 6.57 µM (active) | 1.85 µM (active) | 1.04 µM (active) | 13.1 µM (active) | – | –
2 | Cn1cc(CNCC2CCN(c3ncc(C(=O)NO)cn3)CC2)c2ccccc21 | 0.193 µM (active) | 0.0372 µM (active) | 0.0863 µM (active) | 0.187 µM (active) | 0.187 µM (active) | 2.64 µM (active) | – | 0.165 µM (active) | 0.104 µM (active) | – | – | 0.261 µM (active) | – | 0.208 µM (active) | – | – | 0.131 µM (active) | 1.31 µM (active) | 1.18 µM (active) | –
3 | CCS(=O)(=O)Nc1ccc2[nH]c(O)c(C(=Nc3ccc(CN4CCCCC4)cc3)c3ccccc3)c2c1 | 21.7 µM (active) | 4.18 µM (active) | 1.53 µM (active) | 0.469 µM (active) | 5.9 µM (active) | inactive | – | 0.0657 µM (active) | 0.928 µM (active) | 0.0737 µM (active) | 0.185 µM (active) | 16.5 µM (active) | 4.65 µM (active) | 14.7 µM (active) | 16.5 µM (active) | 0.0414 µM (active) | 0.329 µM (active) | – | – | –
4 | O=C1c2c(O)cccc2[C@@H]([C@@H]2O[C@H](CO)[C@@H](O)[C@H](O)[C@H]2O)c2cc(CO)cc(O)c21 | inactive | inactive | inactive | inactive | inactive | inactive | inactive | inactive | inactive | – | inactive | inactive | – | – | – | – | – | inactive | inactive | –
5 | CCN(CC)Cc1ccc2cc(COC(=O)Nc3ccc(C(=O)NO)cc3)ccc2c1 | 3.06 µM (active) | 0.743 µM (active) | 0.863 µM (active) | 2.35 µM (active) | 4.69 µM (active) | 14.8 µM (active) | – | inactive | inactive | inactive | inactive | inactive | – | inactive | inactive | inactive | inactive | – | 4.69 µM (active) | inactive
6 | CC(C=CC(=O)NO)=C[C@@H](C)C(=O)c1ccc(N(C)C)cc1 | 1.93 µM (active) | 0.526 µM (active) | 0.863 µM (active) | 1.32 µM (active) | 2.35 µM (active) | – | 1.48 µM (active) | 0.585 µM (active) | 0.827 µM (active) | 0.185 µM (active) | 0.414 µM (active) | 2.33 µM (active) | 0.585 µM (active) | 2.08 µM (active) | 0.827 µM (active) | 0.414 µM (active) | 1.17 µM (active) | 6.57 µM (active) | 7.43 µM (active) | –
7 | Cc1cnc(Nc2ccc(N3CCN(C)CC3)cc2)nc1Nc1cccc(S(=O)(=O)NC(C)(C)C)c1 | 21.7 µM (active) | 3.32 µM (active) | 1.09 µM (active) | 5.26 µM (active) | 7.43 µM (active) | 16.6 µM (active) | 5.9 µM (active) | 4.65 µM (active) | 4.65 µM (active) | 3.29 µM (active) | 7.37 µM (active) | 18.5 µM (active) | 14.7 µM (active) | – | 5.85 µM (active) | 2.33 µM (active) | 2.93 µM (active) | 14.7 µM (active) | 5.9 µM (active) | –
8 | Cn1cc(C[C@@H](N)C(=O)O)c2ccccc21 | inactive | inactive | inactive | inactive | inactive | – | inactive | – | – | – | – | – | – | – | – | – | – | – | inactive | –
9 | CC(=O)[C@]1(O)Cc2c(O)c3c(c(O)c2[C@@H](O[C@H]2C[C@H](N)[C@@H](O)[C@H](C)O2)C1)C(=O)c1ccccc1C3=O | 0.685 µM (active) | 4.69 µM (active) | 0.485 µM (active) | 1.05 µM (active) | 0.235 µM (active) | 3.72 µM (active) | 0.935 µM (active) | – | 0.0827 µM (active) | 0.522 µM (active) | 0.329 µM (active) | 2.08 µM (active) | 0.465 µM (active) | 0.369 µM (active) | 0.329 µM (active) | 0.293 µM (active) | – | – | – | 4.14 µM (active)
10 | C[C@H](NCc1ccc2c(c1)nc(NC(=O)c1ccc(-c3cn[nH]c3)s1)n2CCc1ccccc1)C(C)(C)C | 2.43 µM (active) | 2.96 µM (active) | 1.09 µM (active) | 3.72 µM (active) | 2.96 µM (active) | – | 2.35 µM (active) | 1.04 µM (active) | 0.928 µM (active) | 0.928 µM (active) | 1.65 µM (active) | 2.93 µM (active) | 1.31 µM (active) | 0.928 µM (active) | 0.928 µM (active) | 0.928 µM (active) | 2.33 µM (active) | 10.4 µM (active) | 14.8 µM (active) | –
